High-throughput results from PubChem BioAssay.
DT40 TDP1 CPT = DT40-hTDP1 cell growth loss with CPT | chicken DT40 Tdp1-/-;hTDP1 cells + 20 nM CPT, ATP luminescence, 48 h | 12% of 420,000 active | Potency, µM (titrated, usually from 46.2 µM), without a hit: at the top dose activity change, negative = growth inhibition, hits mostly inhibitors; further: potency means the concentration at half of the fitted maximal effect; nearly all actives have a fitted effect of over 55% in size
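Cell growth measured by CellTiter-Glo luminescence after a minimum 48 h, 37 C compound exposure with 20 nM CPT in Tdp1-knockout DT40 cells stably expressing hTDP1, seeded 400/well; qHTS titration format.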
IL-1B inflam inh = inhibitors of inflammasome signaling (IL-1 beta secretion) | THP-1 LPS/ATP IL-1B secretion, AlphaLISA, 16 h; hits give low values | activity change, % at 57.5 µM | 4.7% of 360,000 active; in the data active means activity change below about -50%; inconclusive means mostly about -30% to -49%
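Secreted IL-1B measured by AlphaLISA bead assay after 16 h compound exposure of THP-1 cells; compounds (final up to 57.5 uM) added 1 h before LPS (250 ng/mL) and ATP (1.25 mM) stimulation; lower signal means less secretion.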
HT1080NT lethal = kills 2HG-producing HT-1080-NT fibrosarcoma cells | HT-1080-NT fibrosarcoma viability, CellTiter-Glo ATP luminescence, 48 h | 1.6% of 360,000 active | Potency, µM (top dose mostly 46.1 µM), for inactives: top-dose activity, negative = less viability, usual class: cytotoxic | AID 686970;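 further: NT is the 2HG producing partner of a matched IDH1 knockdown line; potency means the concentration at half of the fitted maximal effect; 0% = DMSO-treated cells and -100% = media-only wells without cells; nearly all actives have a fitted effect of over 55% in size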
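Viability of the 2HG-overproducing fibrosarcoma line after 48 hours of compound exposure at 37 degrees C was determined by luminescence with CellTiter-Glo, and concentration-effect curves were then fitted and categorized.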
HT1080 IDH1KD tx = toxicity to HT-1080 IDH1 knockdown cells (counter line); HT-1080 IDH1 knockdown viability, ATP luminescence, 48 h; Potency, µM (doses to about 46.1 µM), inactives show at the top dose activity, negative = toxicity, hits mostly cytotoxic; 2% of 360,000 active;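 further: potency means the concentration at half of the fitted maximal effect; 0% = DMSO wells and -100% = cell-free medium wells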
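CellTiter-Glo luminescence after 48 h compound exposure at 37 degrees C of IDH1-knockdown HT-1080 cells in 5% FBS RPMI. %Activity scaled between DMSO wells and cell-free media wells, with curves fitted and assigned curve classes.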
TDP1 cell noCPT = qHTS for Inhibitors of human tyrosyl-DNA phosphodiesterase 1 (TDP1): qHTS in cells in absence of CPT. Potency, µM (series often up to 46.2 µM), for inactives: at the top dose activity change, negative = growth inhibition, usual class: inhibitors. DT40 Tdp1-/- hTDP1 cells, no CPT, ATP luminescence, 48 h. AID 686978, 2013. 15% of 420,000 active; further: potency means the concentration at half of the fitted maximal effect; nearly all actives have a fitted effect of over 55% in size
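Camptothecin absent (DMSO only). Human TDP1-complemented DT40 knockout cells, 400 cells/well, 37 °C for minimum 48 hr; ATP measured via CellTiter-Glo, 30 min dark incubation, luminescence.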
An asterisk follows results filed as active; u = inconclusive; x = no result shown; [ ] = remark or other dose. Only some compounds are listed: those with a hit (about 19% of all), similar ones and a draw of the others. Unless noted, the call rests on the fitted dose curve; in most records, active means well fitted curve in the direction sought with a large enough effect; inconclusive means small, poorly fitted or top-dose-only effect, or another doubt; inactive means no such curve, though single readings can be large; an effect the other way counts as inactive or inconclusive. Unless noted, on the % scale 0 is the no-effect control and ±100 the full control effect.

SMILES | DT40 TDP1 CPT | IL-1B inflam inh | HT1080NT lethal | HT1080 IDH1KD tx | TDP1 cell noCPT
O=C1[C@@H]2Cc3c([nH]c4ccccc34)C(c3cccc([N+](=O)[O-])c3)N2C(=O)CN1CCCO (stereo partly drawn) | -21% | 0 | -17% | -22% | -5%
COc1ccc(CSc2nnc(C)n2N)cc1 | -7% | 20 | 19% | 12% | 5%
C/C(=N\NC(=O)c1cccnc1)c1cc2ccccc2o1 | 6% | -11 | -1% | 0% | -27%
S=c1[nH]ncn1/N=C/c1ccccn1 | -7% | 3 | 5% | 2% | -16%
CCOCC(=O)Nc1cc([N+](=O)[O-])ccc1OC | 4% | 21 | 17% | -12% | 0%
Cc1c(Cl)cccc1NC(=O)Cn1cccc1 | 1% | 8 | 10% | 5% | -6%
CCC(CO)NC(=O)C(=O)Nc1c2c(nn1-c1ccc(F)cc1)CSC2 (stereo not drawn) | -6% | x | x | x | 3%
Cc1ccc(S(=O)(=O)N2CCN(C(=O)CSc3ccc(Cl)cc3)CC2)cc1 | -13% | -61* | 12% | 12% | u
CCN(CC)CCNS(=O)(=O)c1ccc(C(=O)NN)cc1 | -20% | 9 | 5% | 12% | u
CCOC(=O)c1c(NC(=O)C2COc3ccccc3O2)sc2c1CCN(Cc1ccccc1)C2 (stereo not drawn) | 23µM* | 7 | -3% | -4% | -12%
CCC1(c2ccc(F)cc2)NC(=O)N(CC(=O)NCc2ccc(F)cc2)C1=O (stereo not drawn) | -21% | -10 | -3% | -1% | 15%
Cn1c(=O)n(C)c2cc(N3CCCCC3)c(NC(=O)c3c(F)cccc3F)cc21 | 13µM* | x | x | x | 26µM*
O=C(COc1ccc(Cl)cc1)Nc1ccc2[nH]ncc2c1 | u | -10 | 10% | 17% | 21µM*
COCCn1c(SCC(=O)Nc2cc(C)on2)nnc1C(C)C | 9% | 4 | 1% | 11% | -1%
O=C(Nc1ccc(NC(=O)c2cccs2)cc1)c1cccs1 | -14% | -23 | -20% | -17% | -13%
COC(=O)Cn1cc(C(=O)C2CC2)c2ccccc21 | -1% | -89* | 7% | 4% | -17%
O=[N+]([O-])c1c(NCCCO)cc(Sc2nc3ccccc3s2)c2nonc12 | 1.3µM* | u | 11µM* | 6.3µM* | 0.79µM*
C/C(=N/NC(=O)c1cccs1)c1ccc(NC(=O)COc2ccc(Cl)cc2Cl)cc1 | 15µM* | -11 | -8% | -16% | u
Cc1ccc(C(=O)N2CCN(c3ccc(F)cc3)CC2)cc1S(=O)(=O)N1CCCCC1 | 29µM* | 0 | u | -18% | 16µM*
CC1CCc2c(c3ccccc3n2C(=O)CCl)C1 (stereo not drawn) | u | -60* | -18% | -12% | u
Cc1ccc2nc(SC(C)C(=O)N3CCOCC3)[nH]c2c1 (stereo not drawn) | 4% | -2 | 3% | 5% | 3%
CC(=O)c1sc(NC(=O)C2CCN(C(=O)c3ccccc3C)CC2)nc1-c1ccccc1 | 18µM* | -2 | -14% | -9% | u
COC(=O)c1cc(S(=O)(=O)NCc2ccc3c(c2)OCO3)cn1C | 3% | 27 | 16% | 20% | -9%
COc1ccc(NC(=O)c2sc3nc(N4CCOCC4)c4c(c3c2N)CCCC4)c(OC)c1 | -4% | 9 | 0% | 17% | -6%
Cc1cc(=O)n2nc(N3CCC(C(=O)Nc4ccc(Br)cc4F)CC3)sc2n1 | u | x | x | x | 3%
SMILES | DT40 TDP1 CPT | IL-1B inflam inh | HT1080NT lethal | HT1080 IDH1KD tx | TDP1 cell noCPT
Cc1cc(-c2ccccc2)nc2oc(C(=O)NN)c(N)c12 | u | 25 | -2% | -10% | u
Cc1ccccc1 | -1% | x | x | x | 15%
Clc1ncc(C#Cc2ccccc2)c2ncncc12 | 1.4µM* | x | u | u | 0.79µM*
Cc1ccc(S(=O)(=O)N2CCn3cccc3C2C)cc1 (stereo not drawn) | -5% | 13 | 0% | -8% | -25%
COc1cc(/C=C(\C#N)C(=O)NCC2CCCO2)ccc1OCCC(C)C (stereo not drawn) | 21µM* | 4 | -15% | -5% | 16µM*
CC(=O)c1cccc(N2C(=O)CN(S(C)(=O)=O)CC2(C)C(=O)NC2CCCC2)c1 (stereo not drawn) | -18% | x | x | x | -11%
COc1ccc(-c2noc(CCC(=O)Nc3ccc(C)c(C)c3)n2)cc1 | -27% | 21 | u | u | -25%
COc1ccc(CNC(=O)C[C@@H]2C=C[C@@H](NS(=O)(=O)c3cccc(OC)c3)[C@@H](CO)O2)cc1 | 2% | 29 | 9% | 16% | -4%
COc1ccc(C(c2nnnn2C2CCCCC2)N2CCN(c3ccc(OC)cc3)CC2)cc1 (stereo not drawn) | 23µM* | -9 | -3% | -12% | 16µM*
CS(=O)(=O)/C(C#N)=C/c1cccn1S(=O)(=O)c1ccccc1 | 11% | -2 | 18% | 18% | -1%
CC1CCCCC1NC(=O)C1CCN(c2c3c(nc4ncnn24)CCC3)CC1 (stereo not drawn) | -29% | 0 | 18% | 12% | 12µM*
Cc1[nH]c2ccc(C(=O)Nc3ccncc3)cc2c1C | 13µM* | -16 | -3% | -3% | 12µM*
COc1ccc2c(c1)C1(Nc3ccccc3-c3nc4ccccc4n31)C(=O)N2 (stereo not drawn) | -27% | -29 | -8% | -2% | -13%
CC(=O)c1ccc(NC(=O)CC23CC4CC(C2)CC(n2nnc(C)n2)(C4)C3)cc1 | u | -12 | 0% | 5% | 13µM*
NC(=NC1C2CC3CC(C2)CC1C3)Nc1ccc(I)cc1 (stereo not drawn) | 4.1µM* | x | x | x | 3.7µM*
CC1(C)O[C@H]2[C@@H](O1)[C@@H](C(=O)Nc1ccc(F)c(F)c1)O[C@@H]1OC(C)(C)O[C@@H]12 | -2% | x | x | x | -8%
CN1CCC(Oc2ccccc2Sc2ccccc2)CC1 | u | x | u | -5% | 16µM*
O=C1C=C(c2cc3ccccc3s2)C[C@@H](c2ccc(Cl)cc2)C1 | 9.2µM* | -14 | -8% | -10% | u
Cc1nc2ccc(C(=O)N(C)Cc3ccco3)cn2c1N(C)CC1CCCCC1 | 18µM* | -9 | 4% | u | 13µM*
CCC(=O)N1c2nc(C(C)C)nn2C2(CCCCC2)[C@@H]2CCCC[C@@H]21 | 8.2µM* | x | x | x | 4.1µM*
C[C@@H](NC(=O)c1nc[nH]c1C(=O)N(C)Cc1ccccc1)c1ccccc1 | u | 3 | 8% | 8% | u
C=CCc1c(C)[nH]c2c(OC)cccc2c1=S | 13µM* | 8 | -20% | -3% | 18µM*
C=CC[C@@H](CC(=O)OC(C)(C)C)C(=O)OC[C@H]1CCCN1C(=O)[C@@H](CC=C)CC(=O)N(CCO)Cc1ccccc1 | u | -62* | -17% | -16% | u
